Results published in PubChem BioAssay AID624330 (Southern Research Specialized Biocontainment Screening …, 2012).
About 2,100 (0.62%) of roughly 340,000 compounds were called active.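 How the source made its calls: active means first-screen hits whose inhibition reached a set limit at any dose in the follow-up dose series; inconclusive means inhibition above the set first-screen limit but never retested; inactive means the rest.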 A selection follows. Results with a measured potency or affinity are listed apart.

target: Rac GTPase-activating protein 1 (Homo sapiens) (UniProt Q9H0H5); assay: MgcRacGAP GTPase-activating activity inhibitors, confirmation, biochemical, ADP Hunter fluorescence, primary and confirmatory (AID 624330); conditions: MgcRacGAP-stimulated Rac1 GTP hydrolysis, at 30 µM, hits give high values, GST-tagged Rac1 F28L mutant substrate;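 further: fluorescence reports GDP produced by GAP-driven GTP hydrolysis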
Sequence (Q9H0H5 whole entry, looked up): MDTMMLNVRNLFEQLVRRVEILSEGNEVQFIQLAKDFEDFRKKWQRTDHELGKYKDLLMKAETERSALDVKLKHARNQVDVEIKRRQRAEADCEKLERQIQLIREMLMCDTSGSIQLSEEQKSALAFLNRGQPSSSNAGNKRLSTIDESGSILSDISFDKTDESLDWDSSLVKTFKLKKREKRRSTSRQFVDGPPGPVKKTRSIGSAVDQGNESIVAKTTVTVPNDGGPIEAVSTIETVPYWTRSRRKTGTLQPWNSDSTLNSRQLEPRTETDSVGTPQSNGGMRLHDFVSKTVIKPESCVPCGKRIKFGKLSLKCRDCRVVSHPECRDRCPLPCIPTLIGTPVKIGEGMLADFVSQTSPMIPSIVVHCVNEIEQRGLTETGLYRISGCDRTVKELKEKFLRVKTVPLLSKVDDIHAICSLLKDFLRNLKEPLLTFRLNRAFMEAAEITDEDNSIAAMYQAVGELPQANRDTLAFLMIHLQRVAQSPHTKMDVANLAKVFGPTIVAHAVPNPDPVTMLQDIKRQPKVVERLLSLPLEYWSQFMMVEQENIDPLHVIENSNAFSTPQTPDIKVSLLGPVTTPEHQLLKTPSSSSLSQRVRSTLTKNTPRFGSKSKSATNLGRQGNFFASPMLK

inhibition, inactive:
CN(C)CCN(Cc1ccco1)S(=O)(=O)c1csc(C(N)=O)c1 4.25%, O=C(c1ccccn1)N1CCN(C(=O)c2ccccn2)CC1 3.69%, O=C(c1ccc(OC2CCN(CCCc3ccccc3)CC2)cc1)N1CCCC1 3.48%, NC(=O)NCC1CC1 4.2%, O=C(OCC(=O)N1N=C(c2ccc(Cl)cc2)CC1c1ccco1)c1ccccc1O (stereo unspecified) 3.05%, CC[C@]12c3[nH]c4cc(-c5ccco5)ccc4c3CCN1C(=O)[C@@H](CC(=O)NC/C=C(\C)CCC=C(C)C)C[C@@H]2C(=O)N1CCN(C(=O)C2CC2)CC1 -1.48%, O=C(O)C1CSC(c2ccncc2)N1 (stereo unspecified) 8.95%, O=C1CSC(c2ccco2)N1 (stereo unspecified) 0.85%, CC1=NN(c2ccccc2)C(=O)/C1=C/N(C)C 8.12%, COc1ccc(/C=C2/C(=O)N(c3ccccc3)N=C2C)cc1OC 17.9%, CCOc1cc(/C=C2\C(=O)N(CCC#N)N=C2C)ccc1OCC(N)=O 21.4%, COc1cc(C=C2C(=O)OC(C)(C)OC2=O)ccc1OCC(=O)Nc1ccccc1 4.19%, COc1ccc(/C=C2/C(=O)N(c3ccccc3)N=C2C)cc1Br 1.8%, CC1=NN(c2ccccc2)C(=O)/C1=C/C=C/c1ccccc1 6.5%, C#CCOc1ccc(/C=C2/C(=O)N(c3cccc(C(=O)O)c3)N=C2C)cc1OC 31.7%, COc1ccccc1/C=C1/C(=O)N(c2ccc([N+](=O)[O-])cc2)N=C1C 4.92%, O=C(C1CCN(c2nnc(N3CCCC3=O)s2)CC1)N1CCN(c2cccc(C(F)(F)F)c2)CC1 7.18%, COC(=O)c1cccc2c(C(=O)O)cc(-c3ccccc3)nc12 3.38%, c1ccc2c(c1)ccc1nnc(SCc3ccc4c(c3)OCCO4)n12 3.92%, CC(=O)OC1CC2(C)C(CCC2(O)C(C)=O)C2CCC3C(Cl)C(=O)CCC3(C)C12 (stereo unspecified) 2.5%, COCC(=O)N1C[C@H]2CON(C)[C@H]2C[C@H]1c1cccc(-c2ccccc2OC)c1 15.1%, CCOP(=O)(OCC)c1ccc2c(c1)C(=O)c1ccccc1CC2 9.38%, CCOc1ncccc1C(=O)OCc1c(F)cccc1Cl -3.89%, CC(C)(C)C(=O)Nc1c2c(nn1-c1ccc(F)cc1)CSC2 11%, CCCc1ccc2oc(C(=O)NCCN3CCCC(C(N)=O)C3)c(C)c2c1 (stereo unspecified) -11.6%, COc1ccc2ccccc2c1CNCCCN1CCOCC1 5.19%
